Drawing on PubChem BioAssay (Tox21), this text covers Potency for 6 molecules.

A short description of assay [1]: qHTS assay to identify small molecule antagonists of the thyroid receptor (TR) signaling pathway (AID 743065). Further: nearly all actives have a fitted effect of over 55% in size. Further: potency means the concentration at half of the fitted maximal effect. An outline of the steps:
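GH3.TRE-Luc rat pituitary cells carrying two TR response elements driving luciferase were plated for 4 h, given compound plus 1 nM T3 (final), and incubated 23.5 h at 37 C. ONE-Glo luminescence measured reporter inhibition; CellTiter-Fluor fluorescence tracked cytotoxicity.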
For orientation: In qHTS, concentration-response curves come from the screen itself.

The test system of assay [2] is thyroid hormone receptor (rat, GH3 cells). Put plainly: qHTS assay to identify small molecule agonists of the thyroid receptor (TR) signaling pathway (AID 743066; calls by dose curve).
Assay [3] addresses Estrogen receptor (Homo sapiens) (UniProt P03372). Put plainly: qHTS assay to identify small molecule antagonists of the estrogen receptor alpha (ER-alpha) signaling pathway (AID 743069; active means well fitted curve in the direction sought with a large enough effect in the signal ratio in the repeat runs, not every such curve was filed as active; inconclusive means weak or mixed curves, or effect the other way; inactive means no such curve, though single readings can be large or run the other way; the % refers to the signal ratio; further: potency means the concentration at half of the fitted maximal effect). An outline of the steps: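 A 17beta-estradiol challenge was applied right after compound transfer to ER-alpha-UAS-bla HEK293 cells previously kept in charcoal-stripped serum. Plates stood 18 hr at 37C and 5% CO2; fluorescence was read following 2 hr FRET substrate loading at room temperature.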

For assay [4] the target is unchanged. Put plainly: qHTS assay to identify small molecule agonists of the estrogen receptor alpha (ER-alpha) signaling pathway (AID 743075; calls by dose curve;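 further: HEK293 GripTite cells with ER-alpha and UAS-driven beta-lactamase reporter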).
Assay [5] is described as follows: qHTS assay to identify small molecule antagonists of the estrogen receptor alpha (ER-alpha) signaling pathway using the BG1 cell line (AID 743080; calls by dose curve;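 further: BG1 cells stimulated with 17beta-estradiol alongside compound; nearly all actives have a fitted effect of over 25% in size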; further: potency means the concentration at half of the fitted maximal effect). An outline of the steps:
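Luciferase inhibition measured with ONE-Glo after 30 min at RT in BG1Luc4E2 cells given test compounds and 17beta-estradiol for 21.5 h at 37 C; CellTiter-Fluor viability read in the same wells beforehand.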

Assay [6] can be described thus: qHTS assay to identify small molecule antagonists of the estrogen receptor alpha (ER-alpha) signaling pathway using the BG1 cell line - cell viability counter screen (AID 743081).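 Further: compound given together with 17beta-estradiol as the ER stimulus; nearly all actives have a fitted effect of over 45% in size.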 Further: potency means the concentration at half of the fitted maximal effect.
The target in another assay is Aromatase (Homo sapiens) (UniProt P11511). Put plainly: qHTS assay to identify aromatase inhibitors (AID 743083). Further: nearly all actives have a fitted effect of over 55% in size. Further: potency means the concentration at half of the fitted maximal effect.
Sequence of Aromatase (Homo sapiens) (P11511 whole entry, looked up): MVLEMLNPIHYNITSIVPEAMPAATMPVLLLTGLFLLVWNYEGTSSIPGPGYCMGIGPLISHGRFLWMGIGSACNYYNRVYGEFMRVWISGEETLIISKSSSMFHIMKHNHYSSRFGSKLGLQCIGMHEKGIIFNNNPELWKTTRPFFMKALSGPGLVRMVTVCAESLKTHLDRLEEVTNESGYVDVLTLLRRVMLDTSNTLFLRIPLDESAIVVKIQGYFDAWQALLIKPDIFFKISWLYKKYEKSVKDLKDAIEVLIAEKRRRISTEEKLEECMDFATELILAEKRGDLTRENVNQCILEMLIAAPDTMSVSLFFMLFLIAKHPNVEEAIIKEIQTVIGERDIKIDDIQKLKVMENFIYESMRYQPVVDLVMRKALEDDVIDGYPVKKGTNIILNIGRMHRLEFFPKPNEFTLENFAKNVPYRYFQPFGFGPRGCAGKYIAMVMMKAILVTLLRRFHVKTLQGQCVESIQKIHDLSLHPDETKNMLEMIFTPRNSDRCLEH
The nature of assay [7]: qHTS assay to identify aromatase inhibitors - cell viability counter screen (AID 743084).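 Further: cells stimulated with testosterone during compound exposure; nearly all actives have a fitted effect of over 55% in size.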 Further: potency means the concentration at half of the fitted maximal effect.
The target of assay [8] is Aryl hydrocarbon receptor (Homo sapiens) (UniProt P35869). Put plainly: qHTS assay to identify small molecule that activate the aryl hydrocarbon receptor (AhR) signaling pathway (AID 743085).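 Further: HG2L7.5c1 human HepG2 liver cells with stably integrated DRE-driven firefly reporter; series mostly up to about 70 µM; nearly all actives have a fitted effect of over 15% in size.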 The method, boiled down: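 Cell line HG2L7.5c1 (human hepatoma, 20× DRE-luc). Plated, 5 h 37C, compound/DMSO added, 24 h 37C. CellTiter-Fluor 30 min 37C → fluorescence; then ONE-Glo 30 min RT → luminescence.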
Sequence of Aryl hydrocarbon receptor (Homo sapiens) (P35869 whole entry, looked up): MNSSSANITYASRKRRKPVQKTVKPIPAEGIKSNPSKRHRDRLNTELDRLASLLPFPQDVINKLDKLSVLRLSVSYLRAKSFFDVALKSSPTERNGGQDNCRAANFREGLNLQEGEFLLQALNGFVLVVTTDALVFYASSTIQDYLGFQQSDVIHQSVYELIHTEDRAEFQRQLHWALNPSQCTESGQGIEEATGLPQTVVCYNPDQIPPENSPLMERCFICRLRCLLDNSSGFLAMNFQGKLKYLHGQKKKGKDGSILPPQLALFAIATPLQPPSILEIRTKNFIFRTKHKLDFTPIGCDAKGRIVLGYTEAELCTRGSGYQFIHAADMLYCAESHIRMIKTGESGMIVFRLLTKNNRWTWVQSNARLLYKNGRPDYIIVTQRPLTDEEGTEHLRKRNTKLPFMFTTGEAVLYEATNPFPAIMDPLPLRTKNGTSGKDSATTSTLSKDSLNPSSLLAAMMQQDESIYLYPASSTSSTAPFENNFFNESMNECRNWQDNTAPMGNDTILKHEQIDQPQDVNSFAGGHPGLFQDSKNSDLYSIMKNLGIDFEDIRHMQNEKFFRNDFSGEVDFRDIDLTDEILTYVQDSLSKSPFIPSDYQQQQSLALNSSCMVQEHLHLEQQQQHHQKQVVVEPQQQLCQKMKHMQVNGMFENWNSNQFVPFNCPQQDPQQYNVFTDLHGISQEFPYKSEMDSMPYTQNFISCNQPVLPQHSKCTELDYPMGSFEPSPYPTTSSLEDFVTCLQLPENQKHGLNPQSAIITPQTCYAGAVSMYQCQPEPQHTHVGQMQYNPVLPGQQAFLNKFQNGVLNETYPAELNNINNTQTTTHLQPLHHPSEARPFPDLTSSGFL

Assay [9] can be described thus: qHTS assay to identify small molecule that activate the aryl hydrocarbon receptor (AhR) signaling pathway - cell viability counter screen (AID 743086). Further: nearly all actives have a fitted effect of over 45% in size. Further: potency means the concentration at half of the fitted maximal effect. An outline of the steps:
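HepG2-AhR-luc (HG2L7.5c1) cells, 4000/well, were preincubated 5 h at 37C, exposed to compound in qHTS format for 24 hr at 37C, then given CellTiter-Fluor for 30 min; viability was read as fluorescence in the reporter wells.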

Assay [10] in a line: qHTS assay for small molecule activators of the heat shock response signaling pathway (AID 743210; active means well fitted activation curve with a large enough effect in the signal ratio in the repeat runs, with a control signal flat, not every such curve was filed as active; inconclusive means weak or mixed curves; the % refers to the signal ratio; further: series mostly up to about 63 µM). The method, boiled down:
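Heat shock element–beta-lactamase HeLa reporter cells; qHTS with compounds for 5 h at 37 C; detection by FRET substrate fluorescence after 2.5 h at RT.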

Assay [11] is described as follows: qHTS assay to identify small molecule agonists of the peroxisome proliferator-activated receptor delta (PPARd) signaling pathway - cell viability counter screen (AID 743211). Further: nearly all actives have a fitted effect of over 55% in size. Further: potency means the concentration at half of the fitted maximal effect. The method, boiled down: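 HEK293H PPARd-bla, 3000 cells/well; 5 h preincubation 37C/5% CO2; cpd in DMSO, 17 h 37C; B/G FRET substrate 2 h RT; CellTiter-Glo 30 min RT, luminescence.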
Assay [12] in a line: qHTS assay to identify small molecule antagonists of the estrogen receptor alpha (ER-alpha) signaling pathway - cell viability counter screen (AID 743074; calls by dose curve;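 further: HEK293 cells carrying ER-alpha-UAS-bla reporter stimulated with 17beta-estradiol; nearly all actives have a fitted effect of over 45% in size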).
The target of assay [13] is Estrogen receptor (Homo sapiens) (UniProt P03372). Put plainly: qHTS assay to identify small molecule agonists of the estrogen receptor alpha (ER-alpha) signaling pathway using the BG1 cell line (AID 743079). Further: nearly all actives have a fitted effect of over 20% in size.
Sequence of Estrogen receptor (Homo sapiens) (P03372 whole entry, looked up): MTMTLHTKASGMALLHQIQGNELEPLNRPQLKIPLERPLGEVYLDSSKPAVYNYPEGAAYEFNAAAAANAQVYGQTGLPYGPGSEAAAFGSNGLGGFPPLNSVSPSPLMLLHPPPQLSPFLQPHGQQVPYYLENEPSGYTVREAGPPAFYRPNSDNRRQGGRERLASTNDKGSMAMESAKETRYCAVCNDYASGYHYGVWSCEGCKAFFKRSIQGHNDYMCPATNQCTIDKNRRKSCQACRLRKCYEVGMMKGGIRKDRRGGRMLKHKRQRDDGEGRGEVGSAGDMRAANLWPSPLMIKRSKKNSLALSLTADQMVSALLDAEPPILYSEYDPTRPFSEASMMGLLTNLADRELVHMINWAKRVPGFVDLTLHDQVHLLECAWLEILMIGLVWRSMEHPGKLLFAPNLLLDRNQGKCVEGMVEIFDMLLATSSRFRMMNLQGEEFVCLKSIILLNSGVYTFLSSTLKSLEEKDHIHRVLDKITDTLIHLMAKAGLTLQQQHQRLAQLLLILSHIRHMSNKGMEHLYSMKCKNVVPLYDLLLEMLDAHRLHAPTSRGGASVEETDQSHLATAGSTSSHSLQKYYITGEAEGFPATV
Assay [14] has as its target Peroxisome proliferator-activated receptor gamma (Homo sapiens) (UniProt P37231). The assay is described as follows: qHTS assay to identify small molecule agonists of the peroxisome proliferator-activated receptor gamma (PPARg) signaling pathway (AID 743094; active means well fitted activation curve with a large enough effect in the signal ratio in the repeat runs, not every such curve was filed as active; inconclusive means weak or mixed curves, or effect the other way; inactive means no such curve, though single readings can be large or run the other way; the % refers to the signal ratio). The method, boiled down:
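Reporter activation was scored by fluorescence of cleaved LiveBLAzer B/G substrate (1 h, room temperature) in PPARg-bla HEK293H cells previously treated 17 h at 37C with DMSO-dissolved compounds.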

The target is the same in assay [15]. Put plainly: qHTS assay to identify small molecule antagonists of the peroxisome proliferator-activated receptor gamma (PPARg) signaling pathway (AID 743191; calls by dose curve; further: series mostly up to about 63 µM; nearly all actives have a fitted effect of over 30% in size). An outline of the steps: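 GeneBLAzer PPARg UAS-bla HEK293H cells carrying a UAS-driven beta-lactamase reporter were plated at 3000 cells/well, preincubated 5 h at 37C, then given compound for 17 h at 37C; LiveBLAzer B/G FRET substrate was read after 1 h at room temperature.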

Assay [16] in a line: qHTS assay to identify small molecule antagonists of the peroxisome proliferator-activated receptor gamma (PPARg) signaling pathway - cell viability counter screen (AID 743194). Further: nearly all actives have a fitted effect of over 55% in size. An outline of the steps:
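PPARg-UAS-bla HEK293H cells were plated, rested 5 h at 37 C, then treated with compounds plus rosiglitazone (50 nM final) for 17 h at 37 C; viability was then read by CellTiter-Glo luminescence after 30 min at room temperature.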

A short description of assay [17]: qHTS assay for small molecule agonists of the antioxidant response element (ARE) signaling pathway - cell viability counter screen (AID 743203; calls by dose curve; further: nearly all actives have a fitted effect of over 55% in size). An outline of the steps:
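Viability counter screen: stably transfected ARE-bla HepG2 line, 16 hrs compound exposure at 37C/5% CO2, ATP-based CellTiter-Glo luminescence measured in the reporter wells.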

The nature of assay [18]: qHTS assay for small molecule agonists of the antioxidant response element (ARE) signaling pathway (AID 743202; active means well fitted activation curve with a large enough effect in the signal ratio in the repeat runs, not every such curve was filed as active; inconclusive means weak or mixed curves, or effect the other way; inactive means no such curve, though single readings can be large or run the other way; the % refers to the signal ratio). The method, boiled down: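 Following a 16 h, 37 C exposure of reporter HepG2 cells (ARE-driven beta-lactamase, 2,000 cells/well) to compounds, FRET substrate was applied for 2 h at room temperature and fluorescence intensity recorded.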
Assay [19] is described as follows: qHTS assay for small molecule activators of the heat shock response signaling pathway - cell viability counter screen (AID 743209). Further: nearly all actives have a fitted effect of over 50% in size. The method, boiled down: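 Viability of HSE-bla HeLa cells is measured with CellTiter-Glo in the wells already used for the reporter read. Compound exposure lasts 5 h at 37 C, and luminescence is read after 30 min at room temperature.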

Several values for one entry are separate records, joined by “and”; a condition that tells them apart may be missing. Equal values may be shown once. The source holds several records for some structures; these can differ, active in one and inactive in another. Activity calls are given as the source filed them. Unless noted, the call rests on the fitted dose curve; in most records, active means well fitted curve in the direction sought with a large enough effect in the repeat runs; inconclusive means weak or mixed curves; inactive means no such curve, though single readings can be large; an effect the other way counts as inactive or inconclusive. Starred links: 1 amine or outer side, 2 acyl side, 3 side chain; linkers in the order of their positions; H or OH if unused. Positions of bridges follow the written chain, without caps; N, C: chain ends. Non-standard residues stand in square brackets, D forms with d. Residues, ends and D or L forms follow the SMILES beside them. Chains are numbered I, II in the order given. Actinocin(9to1) = Cc1c2oc3c(C)ccc(C(=O)[*:1])c3nc-2c(C(=O)[*:2])c(N)c1=O; NMeV = CN[C@H](C(=O)O)C(C)C; Sar = CNCC(=O)O

Sequence of Peroxisome proliferator-activated receptor gamma (Homo sapiens) (P37231 whole entry, looked up): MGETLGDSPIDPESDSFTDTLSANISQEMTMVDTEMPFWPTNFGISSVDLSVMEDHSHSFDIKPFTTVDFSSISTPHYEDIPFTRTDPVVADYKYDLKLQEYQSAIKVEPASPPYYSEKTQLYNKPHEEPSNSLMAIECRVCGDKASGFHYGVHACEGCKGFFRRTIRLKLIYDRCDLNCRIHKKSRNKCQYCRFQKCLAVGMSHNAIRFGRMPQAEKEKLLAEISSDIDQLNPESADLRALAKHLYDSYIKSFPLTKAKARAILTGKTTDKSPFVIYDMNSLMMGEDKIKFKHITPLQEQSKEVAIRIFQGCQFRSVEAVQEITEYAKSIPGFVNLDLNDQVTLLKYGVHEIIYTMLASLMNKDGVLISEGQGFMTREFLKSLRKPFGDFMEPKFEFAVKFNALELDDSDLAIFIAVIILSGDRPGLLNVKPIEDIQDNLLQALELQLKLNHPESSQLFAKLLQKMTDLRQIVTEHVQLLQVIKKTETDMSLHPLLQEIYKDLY

With `Cc1c2oc3c(C)ccc(C(=O)N[C@@H]4C(=O)N[C@H](C(C)C)C(=O)N5CCC[C@H]5C(=O)N(C)CC(=O)N(C)[C@@H](C(C)C)C(=O)O[C@@H]4C)c3nc-2c(C(=O)N[C@@H]2C(=O)N[C@H](C(C)C)C(=O)N3CCC[C@H]3C(=O)N(C)CC(=O)N(C)[C@@H](C(C)C)C(=O)O[C@@H]2C)c(N)c1=O` (I: T[dV]P[Sar][NMeV] / II: T[dV]P[Sar][NMeV]; ester I:1-I:C, II:1-II:C; linker I:N-II:N via Actinocin(9to1)), the Potency in assay [1] is 0.0042 µM (active); in assay [3], 53.5 nM [inconclusive] (active) and 13.4 nM [inconclusive] (active); in assay [5], 84.1 nM (active) and 10.6 nM (active); in assay [6] it was 15 µM (active) and 13.3 µM (active); with Aromatase (Homo sapiens) it was 94.4 nM (active) and 1.7 nM (active); in assay [7] it was 7.48 µM (active). For the same molecule, the Potency was 18.8 nM (active) and 14.9 µM (active) in [9]; 26.8 µM (active) and inactive in assay [11]. Moreover, the Potency result in assay [2], in assay [4], in [8] and in [10] was “inactive” throughout.
For the molecule `OCC(CO)N[C@H]1C[C@](O)(CO)[C@@H](O)[C@H](O)[C@H]1O`, the Potency entry in assay [1], in assay [2], in assay [3], in [12], in assay [4] and in assay [13] was “inactive” throughout. The Potency result (in [5]; in assay [6]; with Aromatase (Homo sapiens); in assay [7]; in assay [8]; in assay [9]) was “inactive” in each case. Besides, the Potency entry in assay [14], in assay [15], in assay [16], in [17], in assay [10] and in assay [11] was “inactive” throughout.
`COC(=O)c1cccc(C(=O)OC)c1`: the Potency entry in assay [1], in assay [2], in [12], in assay [4], in assay [13] and in [5] was “inactive” in each case. In addition, the Potency result (in assay [6]; with Aromatase (Homo sapiens); in assay [7]; in [8]; in assay [9]; in [14]) was “inactive” throughout. Further, the Potency entry in [15], in assay [16], in [18], in assay [17], in assay [19] and in assay [10] was “inactive” throughout. In addition, in assay [11], the Potency result was “inactive”.
With `CCn1cc(C(=O)O)c(=O)c2cc(F)c(N3CCNC(C)C3)c(F)c21` (stereo not given), the Potency result in [1], in [2], in assay [3], in assay [12], in assay [4] and in [13] was “inactive” each time. Besides, the Potency result (in [5]; in assay [6]; with Aromatase (Homo sapiens); in assay [7]; in [8]; in [9]) was “inactive” throughout. The Potency result in assay [14], in assay [16], in assay [18], in assay [17], in assay [10] and in [11] was “inactive” each time.
Regarding `C=CS(=O)(=O)O`, the Potency result in [1], in assay [2], in assay [3], in assay [12], in [4] and in assay [13] was “inactive” throughout. Besides, the Potency result (in [5]; in [6]; with Aromatase (Homo sapiens); in [7]; in [8]; in assay [9]) was “inactive” in each case. The Potency entry in [14], in [15], in [16], in assay [18], in assay [17] and in assay [19] was “inactive” throughout. Moreover, the Potency entry in [10] and in assay [11] was “inactive” throughout.
For `CCCNC(C)C(=O)Nc1ccccc1C` (stereo not given), the Potency entry in [1], in assay [2], in assay [3], in assay [12], in assay [4] and in assay [13] was “inactive” throughout. The Potency entry (in assay [5]; in [6]; in the assay with Aromatase (Homo sapiens); in assay [7]; in assay [8]; in [9]) was “inactive” throughout. Moreover, the Potency result in assay [14], in assay [15], in assay [16], in assay [18], in assay [10] and in [11] was “inactive” in each case.
